Measured values from PubChem BioAssay (NCATS).
Results filed as inconclusive are left out. The source made the active and inactive calls. Calls come from the whole dose curve; as a rule, active = well fitted curve in the direction sought with a large enough effect; inconclusive = small, poorly fitted or top-dose-only effect, or another doubt; inactive = no such curve, though single readings can be large; an effect the other way counts as inactive or inconclusive.

Columns and labels:
[1] = tested on: Zika virus NS2B-NS3 protease (linked construct); assay: Primary screen NINDS Rhodamine qHTS for Zika virus inhibitors (AID 1347160); note: nearly all actives have a fitted effect of over 55% in size
How it was run: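 Each compound, titrated, sat 15 min with 25 nM linked protease before 1.5 microM Rhodamine110 substrate went in. Fluorescence gain over the next 15 min, in pH 8.0 Tris with Tween 20, gave Hill-fitted curves.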

[2] = target: Calcium and integrin-binding protein 1 (Homo sapiens) (UniProt Q99828); assay: Primary qHTS for Identification of Calcium Integrin Binding Protein 1 (CIB1) Competitor (AID 1508620);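 note: GST tagged CIB1 binding a fluorescein labelled alphaIIb integrin peptide tracer; top concentration of the series differs between compounds; % is set by controls: 0 for no effect and ±100 for the full control effect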
Calcium and integrin-binding protein 1 (Homo sapiens), sequence (Q99828 whole entry, looked up): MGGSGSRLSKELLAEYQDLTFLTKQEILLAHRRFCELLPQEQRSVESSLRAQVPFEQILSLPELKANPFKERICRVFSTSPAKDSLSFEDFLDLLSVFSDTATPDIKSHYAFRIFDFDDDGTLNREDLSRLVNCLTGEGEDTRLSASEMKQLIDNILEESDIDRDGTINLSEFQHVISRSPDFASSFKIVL
How it was run: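 Fluorescence polarization competition: CIB1-GST (1 uM final) preincubated with compound 15 min at room temperature, then FITC-labeled alphaIIb peptide (100 nM final) added for another 15 min. Polarization read at Ex 480/Em 540.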

[3] = target: Glutathione peroxidase 1 (Homo sapiens) (UniProt P07203); assay: Primary qHTS Assay for Inhibitors of Recombinant Selenoprotein Glutathione Peroxidase 1 (GPX1) (AID 1845191); note: nearly all actives have a fitted effect of over 65% in size; for activity, negative = inhibition: % is set by controls: 0 for no effect and ±100 for the full control effect
Glutathione peroxidase 1 (Homo sapiens), sequence (P07203 whole entry, looked up): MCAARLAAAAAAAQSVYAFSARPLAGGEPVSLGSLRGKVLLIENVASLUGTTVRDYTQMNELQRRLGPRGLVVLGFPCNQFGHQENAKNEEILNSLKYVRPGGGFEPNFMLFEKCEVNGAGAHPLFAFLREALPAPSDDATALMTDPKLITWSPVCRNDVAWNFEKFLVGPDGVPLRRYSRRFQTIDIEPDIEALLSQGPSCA
How it was run: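 GPX1 10 nM, GR 100 nM, GSH 1 mM, NADPH 0.5 mM, CHP 0.5 mM (final). 30-min cpd preincubation, RT. Ex340/Em450 read t=0, t=15 min.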

[4] = target: Phospholipid hydroperoxide glutathione peroxidase GPX4 (Homo sapiens) (UniProt P36969); assay: Primary qHTS Assay for Inhibitors of Recombinant Selenoprotein Glutathione Peroxidase 4 (GPX4) (AID 1845192); note: nearly all actives have a fitted effect of over 65% in size; for activity change, negative = inhibition: % is set by controls: 0 for no effect and ±100 for the full control effect
Phospholipid hydroperoxide glutathione peroxidase GPX4 (Homo sapiens), sequence (P36969 whole entry, looked up): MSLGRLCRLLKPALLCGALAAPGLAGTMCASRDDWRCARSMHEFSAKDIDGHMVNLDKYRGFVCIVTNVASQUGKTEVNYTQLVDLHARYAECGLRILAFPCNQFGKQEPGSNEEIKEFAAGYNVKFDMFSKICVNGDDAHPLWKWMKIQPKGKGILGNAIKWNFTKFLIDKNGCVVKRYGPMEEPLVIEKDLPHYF
How it was run: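 qHTS, GR-coupled: GPX4 200 nM + cpd 30 min RT → GSH 1 mM, NADPH 0.5 mM, GR 100 nM → CHP 0.5 mM start; fluor 340/450 at t0 and t15 min; no-enzyme wells as control.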

[5] = target: Luciferin 4-monooxygenase (Photinus pyralis) (UniProt P08659); assay: Primary firefly luciferase (FLuc) qHTS assay for identification of artifact compounds. (AID 1845220); conditions: outcome: dose series up to 54.1 µM unless noted; note: nearly all actives have a fitted effect of over 60% in size;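 for activity change, negative = inhibition: plate controls were DMSO vehicle for no effect and no enzyme for full effect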
How it was run: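 Reaction readout was CCD-imaged luminescence, taken 5 min after adding 10 nM purified firefly enzyme to compound-treated wells holding 10 uM luciferin and ATP in pH 7.6 buffer.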

[6] = Primary fluorescence-based thiol-reactive (MSTI) qHTS assay for identification of artifact compounds. (AID 1845221);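 note: thiol-reactive compounds lower the probe fluorescence signal; nearly all actives have a fitted effect of over 65% in size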
How it was run: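 Thiol-reactive compounds detected by quenching of 4 uM MSTI fluorescence (525/598 nm) after 1 h room-temperature dark incubation in PBS pH 7.4, 2% DMSO. qHTS titration; percent inhibition Hill-fitted against Acetyl-MSTI/MSTI controls.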

[7] = tested on: Nanoluciferase (engineered Oplophorus gracilirostris luciferase); assay: Primary Nanoluciferase (NLuc) qHTS assay for identification of artifact compounds. (AID 1845222);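 note: NLuc secreted into diluted conditioned medium of S16 cells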
How it was run: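 Concentration-response data were obtained by luminescence after 5 min with Nano-Glo substrate at 1:100. The enzyme was diluted S16 NLuc-expressing cell medium, preincubated with compound for 15 min at RT. Curves were fitted with a 4-parameter Hill model.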

[8] = Primary redox qHTS assay for identification of artifact compounds. (AID 1845223);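 note: 0% = DMSO and 100% = reference compound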
How it was run: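 Redox-cycling detection via DTT (250 uM final) oxidation coupled to Amplex Red (25 uM)/HRP (250 mU/mL) in HBSS. 15 min preincubation plus 30 min after DTT, room temperature. Ex/Em 525/598 nm; 4-parameter Hill fit against DMSO and 10 uM DA3003.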

HaCat = assay: Cytotoxic Profiling of Annotated Libraries Using Quantitative High-Throughput Screening (AID 1296008); conditions: Five cell lines viability, CellTiter-Glo ATP luminescence, 48-72 h; max response: active compounds read low; note: nearly all actives have a fitted effect of over 60% in size; note: potency is the fitted concentration of half-maximal effect; for max response: % is set by controls: 0 for no effect and ±100 for the full control effect
How it was run: (§1)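 Compounds were pin-transferred onto cells and incubated 48 or 72 hr at 37 degree Celsius, 95% humidity. CellTiter-Glo was added, plates sat 10 min at room temperature, then ATP-coupled luminescence was imaged as the viability read-out.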

NIH3T3 = assay: as above; conditions: Five cell lines viability, CellTiter-Glo ATP luminescence, 48-72 h; max response: active compounds read low
How it was run: as §1

C33A = assay: Primary qHTS to identify gynecologic anti-cancer compounds using libraries of approved drugs and bioactive compounds (AID 1345084); conditions: Gynecologic cancer cell panel viability, ATPlite luminescence, 48 h; series mostly up to 57.5 µM; note: nearly all actives have a fitted effect of over 55% in size; note: potency is the fitted concentration of half-maximal effect
How it was run: (§2)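 Five-point cytotoxicity, 48 h drug exposure at 37 C, 5% CO2, on cells seeded 16 h beforehand. ATP content read by ATPlite luminescence.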

CAOV3 = assay: as above; conditions: Gynecologic cancer cell panel viability, ATPlite luminescence, 48 h; series mostly up to 57.5 µM
How it was run: as §2

CASKI = assay: as above; conditions: Gynecologic cancer cell panel viability, ATPlite luminescence, 48 h; series mostly up to 57.5 µM
How it was run: as §2

Es-2 = assay: as above; conditions: Gynecologic cancer cell panel viability, ATPlite luminescence, 48 h; series mostly up to 57.5 µM
How it was run: as §2

Hek293T = assay: as above; conditions: Gynecologic cancer cell panel viability, ATPlite luminescence, 48 h, control line for the selectivity index; series mostly up to 57.5 µM
How it was run: as §2

JEG-3 = assay: as above; conditions: Gynecologic cancer cell panel viability, ATPlite luminescence, 48 h; series mostly up to 57.5 µM
How it was run: as §2

OV90 = assay: as above; conditions: Gynecologic cancer cell panel viability, ATPlite luminescence, 48 h; series mostly up to 57.5 µM
How it was run: as §2

PA-1 = assay: as above; conditions: Gynecologic cancer cell panel viability, ATPlite luminescence, 48 h; series mostly up to 57.5 µM
How it was run: as §2

Tov-21-G = assay: as above; conditions: Gynecologic cancer cell panel viability, ATPlite luminescence, 48 h; series mostly up to 57.5 µM
How it was run: as §2

Tov112D = assay: as above; conditions: Gynecologic cancer cell panel viability, ATPlite luminescence, 48 h; series mostly up to 57.5 µM
How it was run: as §2

c1ccc(C2(c3ccccc3)OC[C@@H]([C@H]3CCCCN3)O2)cc1
inactive: Potency [1] | Potency [2] | Potency [3] | Potency [4] | outcome [5] | Potency [6] | Potency [7] | Potency [8] | max response (HaCat) 4.38% | max response (NIH3T3) 0.771% | Potency (C33A) | Potency (CAOV3) | Potency (CASKI) | Potency (Es-2) | Potency (Hek293T) | Potency (JEG-3) | Potency (OV90) | Potency (PA-1) | Potency (Tov-21-G) | Potency (Tov112D)

C[C@]12CC[C@H](O[C@@H]3O[C@H](CO)[C@@H](O)[C@H](O)[C@H]3O)CC1=CC[C@@H]1C2CC[C@]2(C)[C@@H](C3=CC(=O)OC3)CC[C@]12O (stereo not given in full)
inactive: Potency [1] | Potency [2] | Potency [3] | Potency [4] | outcome [5] inactive [at 25.7 µM] | Potency [6] | Potency [7] | Potency [8] | max response (NIH3T3) 0.891% | Potency (JEG-3) | Potency (OV90)
active: Potency (Es-2) 10 µM | Potency (Tov-21-G) 6.31 µM | Potency (Tov112D) 3160 nM

O=C1CN=C(c2ccccc2Cl)c2cc(Br)ccc2N1
inactive: Potency [1] | Potency [4] | outcome [5] | Potency [6] | Potency [7] | Potency [8] | max response (HaCat) -40.1% | outcome (NIH3T3) | Potency (C33A) | Potency (CAOV3) | Potency (CASKI) | Potency (Es-2) | Potency (Hek293T) | Potency (JEG-3) | Potency (OV90) | Potency (PA-1) | Potency (Tov-21-G) | Potency (Tov112D)

COc1ccc(CCNCc2ccc(OC)c3ccccc23)cc1
inactive: Potency [1] | Potency [2] | Potency [4] | outcome [5] | Potency [6] | Potency [7] | Potency [8] | max response (NIH3T3) -21.8% | Potency (C33A) | Potency (CAOV3) | Potency (CASKI) | Potency (Es-2) | Potency (Hek293T) | Potency (OV90) | Potency (PA-1) | Potency (Tov-21-G) | Potency (Tov112D)

COC1CC(OC2CCC3(C=O)C(CCC4C3CCC3(C)C(C5=CC(=O)OC5)CCC43O)C2)OC(C)C1O (stereo not given)
active: Potency (HaCat) 2.82 µM | Potency (C33A) 141 nM | Potency (CAOV3) 316 nM | Potency (CASKI) 1 µM | Potency (Es-2) 0.251 µM | Potency (Hek293T) 251 nM | Potency (JEG-3) 631 nM | Potency (OV90) 1 µM | Potency (PA-1) 199 nM | Potency (Tov-21-G) 0.178 µM | Potency (Tov112D) 100 nM
inactive: Potency [4] | outcome [5] inactive [at 25.7 µM] | Potency [7] | max response (NIH3T3) 0.727%

O=C1Nc2ccc3ncsc3c2/C1=C/c1cnc[nH]1
inactive: Potency [1] | Potency [3] | Potency [4] | outcome [5] | Potency [7] | Potency [8] | Potency (OV90)
active: Potency (HaCat) 4.11 µM | Potency (PA-1) 7940 nM

CCC1CN2CCc3cc(OC)c(OC)cc3C2CC1CC1=NCCc2cc(O)c(OC)cc21 (stereo not given)
inactive: Potency [1] | Potency [2] | Potency [3] | outcome [5] | Potency [7] | outcome (HaCat) | Potency (C33A) | Potency (CAOV3) | Potency (CASKI) | Potency (Es-2) | Potency (Hek293T) | Potency (JEG-3) | Potency (OV90) | Potency (PA-1) | Potency (Tov-21-G) | Potency (Tov112D)

C[C@@H]1O[C@@H](O[C@H]2CC[C@@]3(C)C(CC[C@@H]4C3CC[C@]3(C)[C@@H](C5=CC(=O)OC5)CC[C@]43O)C2)[C@H](O)[C@H](O)[C@H]1O (stereo not given in full)
active: Potency (HaCat) 2.82 µM | Potency (C33A) 1000 nM | Potency (CAOV3) 3980 nM | Potency (CASKI) 4.47 µM | Potency (Es-2) 1.26 µM | Potency (Hek293T) 1000 nM | Potency (OV90) 5.62 µM | Potency (PA-1) 1000 nM | Potency (Tov-21-G) 1 µM | Potency (Tov112D) 355 nM
inactive: Potency [1] | Potency [3] | Potency [4] | outcome [5] inactive [at 25.7 µM] | Potency [6] | Potency [7] | Potency [8] | max response (NIH3T3) -2.8%

CO[C@H]1C[C@H](O[C@H]2CC[C@]3(CO)[C@H]4CC[C@]5(C)[C@@H](C6=CC(=O)OC6)CC[C@]5(O)[C@@H]4CC[C@]3(O)C2)O[C@H](C)[C@H]1O
inactive: Potency [1] | Potency [2] | Potency [3] | Potency [4] | outcome [5] | Potency [6] | Potency [7] | Potency [8] | max response (NIH3T3) 1.22%
active: Potency (C33A) 89.1 nM | Potency (CAOV3) 355 nM | Potency (CASKI) 0.891 µM | Potency (Es-2) 0.199 µM | Potency (Hek293T) 224 nM | Potency (OV90) 1 µM | Potency (PA-1) 112 nM | Potency (Tov-21-G) 0.141 µM | Potency (Tov112D) 31.6 nM

CO[C@@H]1[C@@H](O)[C@@H](O[C@H]2CC[C@]3(C=O)C4CC[C@]5(C)[C@@H](C6=CC(=O)OC6)CC[C@]5(O)[C@@H]4CC[C@H]3C2)O[C@@H](C)[C@H]1O[C@@H]1O[C@H](CO[C@@H]2O[C@H](CO)[C@@H](O)[C@H](O)[C@H]2O)[C@@H](O)[C@H](O)[C@H]1O (stereo not given in full)
inactive: Potency [1] | Potency [2] | Potency [3] | Potency [4] | activity change, negative = inhibition [5] -6.08% [at 11.6 µM] | activity change, negative = thiol reactive [6] 52.3% [at 11.5 µM] | activity, negative = inhibition [7] 1.53% [at 11.6 µM] | redox activity (% of DA3003) [8] 5.87% [at 11.5 µM] | max response (HaCat) -22.5% | outcome (NIH3T3) | activity change, negative = cytotoxicity (CAOV3) -17.5% [at 11.6 µM] | activity change, negative = cytotoxicity (CASKI) 13.6% [at 11.6 µM] | activity change, negative = cytotoxicity (JEG-3) -2.75% [at 11.6 µM] | activity change, negative = cytotoxicity (OV90) 8.02% [at 11.6 µM]
active: Potency (C33A) 3550 nM | Potency (Es-2) 2 µM | Potency (Tov-21-G) 3.55 µM | Potency (Tov112D) 2510 nM

CC(=O)NCCCOc1ccc(C(=O)N2CCC(N3C(=O)CCc4ccccc43)CC2)cc1
inactive: Potency [1] | Potency [2] | Potency [4] | outcome [5] | Potency [6] | Potency [7] | Potency [8] | max response (NIH3T3) -14% | Potency (C33A) | Potency (CASKI) | Potency (Es-2) | Potency (Hek293T) | Potency (JEG-3) | Potency (OV90) | Potency (PA-1) | Potency (Tov-21-G) | Potency (Tov112D)
